This is a sample that favours compounds with a hit; in the whole collection about 1.8% have one here.
Cardio protect – cardioprotection against H2O2-induced cell death, primary screen, uHTS, H9c2 cells, ATPLite luminescence. H9c2 cardiomyocytes, H2O2 injury protection, 2 h. protection from H2O2 cell death, % at 20 µM. 360,000 compounds, 0.63% hits. AID 588492, 2011;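 active = compounds giving at least 50% protection of heart cells from peroxide-induced death in the single-dose screen, raw or plate-pattern-corrected value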;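 note: 0% = DMSO wells with peroxide and 100% = DMSO wells without peroxide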
GRK2 inh – compounds blocking aptamer binding on GRK2 – biochemical, human GRK2, bead flow cytometry, HTS, primary screen. FAM-aptamer displacement from GRK2. inhibition of aptamer binding, % at 10 µM. 330,000 compounds, 0.59% hits;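 active = inhibition of aptamer binding above 40%, roughly 3 SD of noise, on plates passing a quality check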;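 note: median bead fluorescence of bound FAM aptamer so fluorescent compounds give negative values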
Neddyl block – inhibitors of cullin neddylation, primary screen, biochemical, TR-FRET, uHTS, NAE and Ubc12; NEDD8-conjugating enzyme Ubc12 (Homo sapiens) + NEDD8-activating enzyme E1 regulatory …; inhibition, % at 25 µM; 360,000 compounds, 0.58% hits; in the data active = inhibition above about 36%
Target sequence (P61081 whole entry, looked up): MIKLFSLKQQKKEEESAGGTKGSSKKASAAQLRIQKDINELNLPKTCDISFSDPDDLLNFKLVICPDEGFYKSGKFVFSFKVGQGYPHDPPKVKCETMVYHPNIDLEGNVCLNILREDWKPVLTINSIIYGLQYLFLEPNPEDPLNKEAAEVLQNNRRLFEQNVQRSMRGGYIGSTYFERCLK
Target sequence (Q13564 whole entry, looked up): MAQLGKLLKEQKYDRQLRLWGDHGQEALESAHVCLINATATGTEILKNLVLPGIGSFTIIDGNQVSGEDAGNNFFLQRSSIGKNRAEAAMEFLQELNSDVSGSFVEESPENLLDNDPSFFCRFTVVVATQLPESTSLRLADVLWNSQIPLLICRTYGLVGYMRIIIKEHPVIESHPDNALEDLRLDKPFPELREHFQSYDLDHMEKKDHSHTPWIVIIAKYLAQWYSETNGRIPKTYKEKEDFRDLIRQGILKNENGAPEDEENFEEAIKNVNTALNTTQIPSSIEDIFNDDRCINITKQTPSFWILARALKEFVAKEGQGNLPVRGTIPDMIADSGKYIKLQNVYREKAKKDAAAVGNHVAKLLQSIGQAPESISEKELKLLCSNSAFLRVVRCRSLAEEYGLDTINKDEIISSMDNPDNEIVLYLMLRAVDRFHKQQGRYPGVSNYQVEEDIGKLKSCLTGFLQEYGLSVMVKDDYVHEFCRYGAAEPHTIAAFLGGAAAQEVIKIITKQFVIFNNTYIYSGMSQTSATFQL
HDAC3 inh – HDAC3 deacetylase inhibitors, primary screen, biochemical, fluorescence, cell-free homogeneous | inhibition, % at 8.3 µM | recombinant HDAC3, fluorogenic peptide/trypsin coupled | Histone deacetylase 3 (Homo sapiens), O15379 | 320,000 compounds, 0.15% hits; in the data active = inhibition above about 26%, passing the limit was not always enough
An asterisk follows results filed as active.

COc1ccc([C@H]2C[C@H](n3cc(-c4ccc(F)cc4)nn3)[C@@H](O)CN2CC2CCCCC2)cc1 was read as Cardio protect -9.1 and Neddyl block -0.3.
Screening CN=c1nc(-c2ccccc2)n(-c2ccccc2)s1 returned Cardio protect -7.1, GRK2 inh 0.0, Neddyl block 2.4 and HDAC3 inh 55.8*.
`Cc1cc(Nc2ccccc2C(=O)O)nc2nc3ccccc3c(=O)n12` gave Cardio protect 81.0*, GRK2 inh 0.0, Neddyl block 0.8 and HDAC3 inh -2.7.
For COc1cc(O)c(C=NN2C(=O)CSC2=S)c(OC)c1 the results were Cardio protect 62.3* and Neddyl block 19.1.
Screening CCn1c(C(C)NC(=O)c2cccs2)n[nH]c1=S (stereo not drawn) returned Cardio protect 0.1, GRK2 inh 3.0, Neddyl block 9.3 and HDAC3 inh 1.9.
Screening O=c1cc(-c2ccncc2)oc2ccccc12 returned Cardio protect 53.1*, GRK2 inh 2.0, Neddyl block -24.3 and HDAC3 inh -7.1.
Screening O=C(CC1SC(N2CCCC2)=NC1=O)Nc1ccc(C(=O)Nc2ncccc2O)cc1 (stereo not drawn) returned Cardio protect 3.2, GRK2 inh 1.0, Neddyl block 5.2 and HDAC3 inh 93.7*.
`CCN(CC)c1ccc2cc(C(N)=O)c(=N)oc2c1` gave Cardio protect 1.9, GRK2 inh 2.0, Neddyl block -14.2 and HDAC3 inh 13.8.
Cc1ccc2c(=O)n3c(nc2c1)C(Cc1ccccc1)NC(=O)c1cc2ccccc2cc1-3 (stereo not drawn) was read as Cardio protect 9.5 and Neddyl block -15.5.
For CS(=O)(=O)C1=NSC2=NC(=O)/C(=C\c3ccc(OC(=O)c4ccco4)cc3)C(=N)N21 the results were GRK2 inh 0.0 and HDAC3 inh 35.3*.
For CCCn1c(=NC(=O)c2ccncc2)c(C#N)cc2c(=O)n3cccc(C)c3nc21 the results were Cardio protect 7.6 and Neddyl block 29.2.
Screening COC(=O)Sc1nc(N2CCOCC2)c2c(c1C#N)CC(C)(C)OC2 returned Cardio protect 55.2*, GRK2 inh 0.0, Neddyl block -54.9 and HDAC3 inh -3.8.
Screening CN1CCc2c(sc(NC(=O)c3ccc4ccccc4c3)c2C(N)=O)C1 returned Cardio protect -7.7, GRK2 inh 3.0, Neddyl block 32.4 and HDAC3 inh 4.2.
For CCOCCCNC(=O)CCC(=O)NNc1nc2ccccc2c2nc(-c3ccccc3)nn12 the results were Cardio protect 53.7*, GRK2 inh 0.0 and Neddyl block 9.2.
Screening COC(=O)c1ccc(Cn2c(O)c(N=NC(N)=S)c3ccccc32)o1 returned Cardio protect 18.0, GRK2 inh 0.0, Neddyl block -32.6 and HDAC3 inh 38.9*.
For Cc1cccc(N(C(=O)c2snc(C(N)=O)c2N)C(C(=O)NCC2CCCO2)c2ccc(N(C)C)cc2)c1C (stereo not drawn) the results were Cardio protect 13.5, GRK2 inh 99.0*, Neddyl block 11.5 and HDAC3 inh -1.7.
`C=CCC[C@@H](Cc1ccc(F)cc1)C(=O)OC[C@H](Cc1c[nH]c2ccccc12)NC(=O)[C@H](CC=C)CC(=O)NCCO` gave Cardio protect 15.3, GRK2 inh 0.0, Neddyl block -10.1 and HDAC3 inh 32.0*.
Screening O=C(Oc1ccc(N(Cc2cccs2)C2=NS(=O)(=O)c3ccccc32)cc1)c1ccc(Cl)cc1 returned Cardio protect 7.1, GRK2 inh 2.0, Neddyl block -49.3 and HDAC3 inh -0.1.
`CC1CC(C)CN(S(=O)(=O)c2ccc(C(=O)Nc3nnc(-c4cccs4)o3)cc2)C1` (stereo not drawn) gave Cardio protect 50.3*, GRK2 inh 9.0, Neddyl block 25.5 and HDAC3 inh 9.1.
`O=Nc1c(O)c2ccccc2c2ccccc12` gave Cardio protect -6.6, GRK2 inh 23.0, Neddyl block -29.1 and HDAC3 inh 4.8.
`C=CCn1c(SCC(=O)c2ccc(O)c(O)c2)nnc1-c1cccc(Cl)c1` gave Cardio protect 54.6*, GRK2 inh 2.0, Neddyl block 5.8 and HDAC3 inh -5.4.
For CN(C)C(=O)c1cn(N(C)c2ncc(C(F)(F)F)cc2Cl)c(=O)c2ccccc12 the results were Cardio protect 2.2, GRK2 inh 0.0, Neddyl block 3.0 and HDAC3 inh -9.8.
O=C(O)c1nn(CCOc2ccccc2F)c(=O)c2ccccc12 was read as Cardio protect 53.7*, GRK2 inh 0.0, Neddyl block -12.1 and HDAC3 inh 1.3.
COc1ccc(CCNS(=O)(=O)c2cc(C(=O)O)c(Cl)cc2Cl)cc1 was read as Cardio protect -4.4, GRK2 inh 1.0, Neddyl block 1.4 and HDAC3 inh -15.9.
`COc1ccccc1-c1nc(C#N)c(N2CCN(Cc3ccccc3)CC2)o1` gave Cardio protect -16.0, GRK2 inh 0.0, Neddyl block 45.6* and HDAC3 inh -3.4.
Screening CC(C)OC(=O)c1ccc(OC(=O)c2cccnc2)cc1 returned Cardio protect 6.7, GRK2 inh 0.0, Neddyl block 2.3 and HDAC3 inh 46.7*.
For Nc1nc2sc3c(c2c(=O)s1)CCCC3 the results were Cardio protect -4.5, GRK2 inh 0.0, Neddyl block -10.1 and HDAC3 inh 1.5.
For COc1ccc(/C(N)=N/OC(=O)CCCN2C(=O)c3ccccc3C2=O)cc1OC the results were Cardio protect 4.1, GRK2 inh 1.0, Neddyl block -6.9 and HDAC3 inh -1.2.
`CC(=O)c1cccc2c1OC(C)C(=O)N2Cc1ccc(Cl)cc1` (stereo not drawn) gave Cardio protect 0.0 and Neddyl block 25.6.
Screening COc1cc(NC(=S)NCCCO)c(OC)cc1Cl returned Cardio protect 0.7, GRK2 inh 42.0*, Neddyl block -11.1 and HDAC3 inh 1.7.
For O=C(N/N=C/c1ccc([N+](=O)[O-])o1)c1ccc(O)cc1 the results were Cardio protect -6.2, GRK2 inh 4.0, Neddyl block -15.7 and HDAC3 inh 1.4.
`COc1ccc(-c2csc(C(O)c3ccc(F)cc3)n2)cn1` (stereo not drawn) gave Cardio protect 2.4 and Neddyl block -14.6.
`COCc1cc(C)nc(OCC(=O)N/N=C/c2ccc(O)cc2O)c1C#N` gave Cardio protect 52.0*, GRK2 inh 0.0, Neddyl block 3.4 and HDAC3 inh 7.4.
Screening CCOc1cc(/C=N\NC(=O)c2ccc(NC(=O)C(C)(C)C)cc2)ccc1OC(=O)c1cccc(C)c1 returned Cardio protect 65.9*, GRK2 inh 0.0, Neddyl block 0.8 and HDAC3 inh 17.8.
O=[N+]([O-])c1ccc(OCc2n[nH]c(=S)n2-c2ccccc2)cc1 was read as Cardio protect -3.7, GRK2 inh 1.0, Neddyl block -28.4 and HDAC3 inh 7.7.
CSc1ncc(C(=O)Nc2cccc(C)c2C)c(C)n1 was read as Cardio protect 0.4, GRK2 inh 4.0, Neddyl block 8.4 and HDAC3 inh -2.1.
